According to PubChem BioAssay (NCATS):
Results filed as inconclusive are left out. A call without a number means that no potency is given here. Activity calls are given as the source filed them. Calls come from the whole dose curve; as a rule, active = well fitted cell-killing curve with a large enough effect; inconclusive = small, poorly fitted or top-dose-only effect; inactive = flat fitted curve, though single readings scatter.

Assay: Cell Viability - LYMP2-018 (AID 985);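 note: compound exposure lasted 24 hr at 37 °C; nearly all actives have a fitted effect of over 50% in size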
Conditions: LYMP2-018 lymphoblastoid cells, viability (qHTS); series mostly up to 92.2 µM
Text: NIH Chemical Genomics Center [NCGC]
NIH Molecular Libraries Screening Centers Network [MLSCN]
National Institutes of Environmental Health Sciences [NIEHS]
National Toxicology Program [NTP]
We have developed a 1536-well cell-based assay for quantitative high throughput screening (qHTS) against a number of cell lines to determine in vitro cytotoxicity of small molecules. This particular assay uses a human lymphoblastoid cell line (LYMP2-018) purchased from Coriell Institute for Medical Research.
NCGC Assay Protocol Summary:
The CellTiter-Glo luminescent cell viability assay (Promega) is a homogeneous method to measure the number of viable cells in culture. The end point readout of this assay is based on quantitation of intracellular ATP, an indicator of metabolic activity, using the luciferase reaction. Luciferase catalyzes the oxidation of beetle Luciferin to oxyluciferin and light in the presence of ATP. The luminescent signal is proportional to amount of ATP present.
Using the CellTiter-Glo luminescent cell viability assay, the amount of cellular ATP was measured in the lymphoblastoid cell line with complete culture medium following compound treatment for 24 hours. The assay was performed in opaque white Kalypsys 1536-well plates. In the screen, tetraoctylammonium bromide was used as positive control. Library compounds were measured for their ability to cause acute toxicity in the cell line, as reflected by a decrease in intracellular ATP levels, in a concentration-dependent manner. […] AC50 values were determined from concentration-response data modeled with the standard Hill equation.
qHTS protocol for CellTiter Glo lymphoblastoid cellular assay
[Step] [Parameter] [Value] [Description]
1. Reagent; 5 uL; 2500 lymphoblastoid cells/well
2. Time; 5 hr; 37 C incubation
4. Controls; 23 nL; Tetraoctylammonium bromide 6.4pM to 92 uM
5. Time; 24 hr; 37 C incubation
6. Reagent; 5 uL; CellTiter Glo reagent
7. Time; 30 min; Room Temperature
8. Detection; Luminescence; Viewlux plate reader
Keywords: cell viability, cytotoxicity, lymphoblastoid cell line, luminescence, NTPHTS, NTPHTS_NCGC, NIEHS, DSSTox, MLSMR, MLSCN, NIH Roadmap, qHTS, NCGC
Potency is the fitted concentration of half-maximal effect.

SMILES | Potency
CCC(C)(C)OC | inactive
Clc1cc(Cl)cc(Cl)c1 | inactive
NC(=O)CCCCC(N)=O | inactive
O=C1OC(=O)c2c(Cl)c(Cl)c(Cl)c(Cl)c21 | inactive
CC1=C(/C=C/C(C)=C/C=C/C(C)=C\C=O)C(C)(C)CCC1 | 50.1 µM (active)
CCNc1cc(O)ccc1C | inactive
Nc1nc2ccccc2[nH]1 | inactive
O=Cc1c(Cl)cccc1Cl | inactive
CCCCCNCCCCC | inactive
C=CCCC | inactive
Cc1ccc2ncccc2c1 | inactive
O=C1OC(=O)c2c(Br)c(Br)c(Br)c(Br)c21 | inactive
CC(C)C(C)C | inactive
Cc1ccc(C#N)cc1 | inactive
CCNS(=O)(=O)c1ccc(C)cc1 | inactive
Cc1cccc2sc(N)nc12 | inactive
CSCCC=O | inactive
O=C1CCC(=O)O1 | inactive
CCN(Cc1ccccc1)c1ccccc1 | inactive
CCCCC(=O)N(C)C | inactive

SMILES | Potency
CCOCC(=O)O | inactive
CC(O)CC(C)O (stereo not given) | inactive
CC(N)CN (stereo not given) | inactive
CCCCC(CC)CNCC(CC)CCCC (stereo not given) | inactive
C=Cc1ccc(C=C)cc1 | inactive
Cc1ccc(C)c([N+](=O)[O-])c1 | inactive
CCCCC(C=O)CC (stereo not given) | inactive
O=C(O[C@@H](C(=O)O)[C@@H](OC(=O)c1ccccc1)C(=O)O)c1ccccc1 | inactive
Cc1cscn1 | inactive
CCOCCOCC | inactive
O=C1C=CCCC1 | inactive
CCCOCC(C)O (stereo not given) | inactive
C=C(C)C(=O)OC | inactive
O=Cc1ccccc1Cl | inactive
O=C(O)CNC(=O)c1ccc(CO)o1 | inactive
COc1ccc(N)c(OC)c1 | inactive
BrC(Br)C(Br)Br | inactive
C=CCCCCCCC=C | inactive
Cc1cc(C2(c3cc(C)c(O)cc3C)OS(=O)(=O)c3ccccc32)c(C)cc1O | inactive
OC(CCl)CCl | inactive
